Screens: PubChem BioAssay, several laboratories
Rows were chosen to be rich in hits. Some 3.2% of all compounds tested hit in one or more screens of this group.
FAK inh: FAK (human) kinase inhibition. biochemical FAK kinase activity assay. inhibition, %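 (tested at 7 µM)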. 0.84% of 97,000 active. AID 727; in the data active means inhibition above about 19%
ERa coact inh: blocks coactivator binding to human estrogen receptor alpha. P03372. inhibition, % at 25.6 µM. TR-FRET ER-alpha LBD / SRC-1 peptide, estradiol-bound. 1.7% of 86,000 active; in the data active means inhibition above about 50%
ERa coact pot: ER-alpha (human) coactivator binding potentiation; P03372; 1.3% of 86,000 active; AID 639; TR-FRET ERalpha-LBD/SRC-Cy5 coactivator binding, 2 h; 100 = basal binding, no effect; coactivator binding (% of control), % at 25.6 µM; in the data active means activity above about 200%;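 further: binding measured in presence of low estradiol as agonist stimulus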
ERb coact inh: ER-beta (human) coactivator binding inhibition | inhibition, % at 25.6 µM | Q92731 | 1.3% of 86,000 active | TR-FRET ER-beta LBD / SRC1-Cy5 peptide binding; receptor agonist-loaded with 1 µM estradiol;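 active means compounds whose percent inhibition of the receptor-coactivator binding signal exceeds about 50% in the single-dose screen, limit read from the data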
Each line names hits and unclear results; the compound was inactive in the other large screens; [ ] = another dose, or the depositor's remark.

O=C(Nc1nc(-c2ccc3c(c2)OCCO3)cs1)c1ccc(S(=O)(=O)N2CCCCC2)cc1	ERa coact pot 269[fluorescence artefact?]
CCOc1ccc(/C=c2\sc3nc(-c4ccco4)nn3c2=O)cc1OCC	ERa coact inh 55
COc1ccc(NC(=O)Nc2ccc(N(C)C)cc2)cc1	ERb coact inh 52[fluorescence artefact?]
O=C(Nc1cnc2ccccc2c1)c1ccco1	ERa coact inh 57
COc1cccc(CNC(=O)c2nnn(CC(=O)Nc3ccc(C)c(C)c3)c2N)c1	ERa coact pot 287 (no result: FAK inh)
Nc1c(C(=O)c2cccs2)oc2ccccc12	ERa coact pot 259[fluorescence artefact?]
NC(=O)c1nsc(C(=O)N(CC(=O)NCc2ccco2)c2ccccc2F)c1N	FAK inh 24
COc1cc(NC(=O)c2cc3nc(-c4ccccc4)cc(-c4ccccc4)n3n2)cc(OC)c1OC	none (no result: ERa coact inh, ERa coact pot, ERb coact inh)
O=Cc1ccc2oc3nc4n(c(=O)c3c(=O)c2c1)CCCS4	ERa coact inh 66, ERb coact inh 58
Nc1c(C(O)(C(F)(F)F)C(F)(F)F)ccc2ccccc12	ERa coact pot 286[fluorescence artefact?]
CCOc1ccc(Cn2nnc(C(=O)Nc3cc(OC)cc(OC)c3)c2N)cc1	ERa coact pot 257[fluorescence artefact?]
CN(C)CCCNC(=O)CC(c1ccccc1)c1ccccc1O (configuration not stated)	none
CCc1ccc(Cn2nnc(C(=O)NCc3ccccc3OC)c2N)cc1	ERa coact pot 206
Cc1ccc(CN(C(=O)c2ccco2)C(C(=O)NC2CCCC2)c2ccc(N3CCOCC3)cc2)cc1 (configuration not stated)	none
O=C(Nc1ccc(O)cc1)c1ccc(C(=O)c2ccccc2)o1	none
Cn1c(SCC(=O)Nc2sc3c(c2C#N)CCC3)nnc1C1COc2ccccc2O1 (configuration not stated)	ERa coact inh 66[fluorescence artefact?]
CSc1nc2nc3c(c(=O)n2[nH]1)CCCC3	none
CC1CCc2nc(NC(=O)CN3CCN(Cc4ccc5c(c4)OCO5)CC3)sc2C1 (configuration not stated)	none
CCCCn1nnnc1SCC(=O)N1CCCC1	none
Cc1cc(NC(=O)c2cc(-c3ccccc3)on2)n(-c2ccccc2)n1	ERa coact pot 529[fluorescence artefact?]
Cc1csc(NC(=O)CSc2nc(C(C)C)nc3c2c(=O)n(C)c(=O)n3C)n1	none
O=C(NC1CCN(C(=S)NCc2ccco2)CC1)NC12CC3CC(CC(C3)C1)C2	none (no result: ERa coact inh, ERa coact pot, ERb coact inh)
Cc1ccc2[nH]c(=O)c(C(c3nnnn3C(C)(C)C)N(Cc3ccco3)CC3CCCO3)cc2c1 (configuration not stated)	none
CCOC(=O)NCc1ccc2c(c1)cc(C)n2C	none (no result: ERa coact inh, ERa coact pot, ERb coact inh)
O=C(CSc1ncnc2c1oc1ccccc12)N1CCCc2ccccc21	ERa coact pot 202[fluorescence artefact?]
O=C(COc1ccccc1)Nc1nc(-c2ccc(S(=O)(=O)N3CCOCC3)cc2)cs1	ERa coact pot 328[fluorescence artefact?]
Cc1cc(NC(=O)CSc2nnc(COc3ccccc3)n2Cc2ccco2)no1	none
CCOC(=O)C(CCC(=O)O)(CCC(C)C)c1csc(N)n1 (configuration not stated)	ERa coact pot active[fluorescence artefact?]
CN1C(=O)CC(C(=O)O)SC1=Nc1cc(Cl)c(O)c(Cl)c1 (configuration not stated)	ERb coact inh 54
COc1ccc(-c2cc3nc4c(c(=O)n3[nH]2)CCC4)cc1	ERa coact inh 52[fluorescence artefact?]
COc1ccccc1/C=c1\sc2nc(-c3ccco3)nn2c1=O	ERa coact inh 74, ERb coact inh 67[fluorescence artefact?]
C/C(N)=C(/C#N)C(=O)CSc1nc2cc(Cl)ccc2s1	none (no result: ERa coact inh, ERa coact pot, ERb coact inh)
Cc1cc2c(cc1C)NC(c1cccnc1)C1=C(CC(C)(C)CC1=O)N2 (configuration not stated)	none
O=C(CCCCCC(=O)N(CCO)CCO)N(CCO)CCO	none
Cc1ccc(-n2nnnc2SCC(=O)c2c(N)n(CC(C)C)c(=O)n(C)c2=O)cc1	ERa coact pot 242
O=C(CC1C(=O)NCCN1C(=O)Nc1ccccc1)Nc1ccc2c(c1)OCO2 (configuration not stated)	none
CCN1CCc2nc(NC(=O)CC(c3ccccc3)c3ccccc3)sc2C1	ERa coact pot 282[fluorescence artefact?]
CCOc1ccc(C2C=C(c3ccccc3)Nc3ncnn32)cc1 (configuration not stated)	none
Cc1nc(-n2ncc(C#N)c2N)c2c3c(sc2n1)CCC3	ERa coact inh 67[fluorescence artefact?], ERa coact pot 208[fluorescence artefact?], ERb coact inh 55[fluorescence artefact?]
Nn1c(COc2cccc(Br)c2)nnc1SCC(=O)N1CCc2ccccc2C1	none
